Compound activity: PubChem BioAssay, several laboratories
Cl transport mod – modulates chloride dependent transport by human KCC2. Q9H2X9. KCC2 cells, thallium flux FluoZin-2 fluorescence. B-score of Tl+ flux slope (higher = more flux/activation; lower = inhibition) at 10 µM. hit rate 2.2% among 190,000. AID 1456;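 active means thallium flux slope and its plate-corrected score both differing from the plate sample mean at a set confidence after two filtering rounds, in either direction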;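 further: slope of fluorescence scaled to starting intensity during 10 to 20 s after thallium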
Target sequence (Q9H2X9 whole entry, looked up): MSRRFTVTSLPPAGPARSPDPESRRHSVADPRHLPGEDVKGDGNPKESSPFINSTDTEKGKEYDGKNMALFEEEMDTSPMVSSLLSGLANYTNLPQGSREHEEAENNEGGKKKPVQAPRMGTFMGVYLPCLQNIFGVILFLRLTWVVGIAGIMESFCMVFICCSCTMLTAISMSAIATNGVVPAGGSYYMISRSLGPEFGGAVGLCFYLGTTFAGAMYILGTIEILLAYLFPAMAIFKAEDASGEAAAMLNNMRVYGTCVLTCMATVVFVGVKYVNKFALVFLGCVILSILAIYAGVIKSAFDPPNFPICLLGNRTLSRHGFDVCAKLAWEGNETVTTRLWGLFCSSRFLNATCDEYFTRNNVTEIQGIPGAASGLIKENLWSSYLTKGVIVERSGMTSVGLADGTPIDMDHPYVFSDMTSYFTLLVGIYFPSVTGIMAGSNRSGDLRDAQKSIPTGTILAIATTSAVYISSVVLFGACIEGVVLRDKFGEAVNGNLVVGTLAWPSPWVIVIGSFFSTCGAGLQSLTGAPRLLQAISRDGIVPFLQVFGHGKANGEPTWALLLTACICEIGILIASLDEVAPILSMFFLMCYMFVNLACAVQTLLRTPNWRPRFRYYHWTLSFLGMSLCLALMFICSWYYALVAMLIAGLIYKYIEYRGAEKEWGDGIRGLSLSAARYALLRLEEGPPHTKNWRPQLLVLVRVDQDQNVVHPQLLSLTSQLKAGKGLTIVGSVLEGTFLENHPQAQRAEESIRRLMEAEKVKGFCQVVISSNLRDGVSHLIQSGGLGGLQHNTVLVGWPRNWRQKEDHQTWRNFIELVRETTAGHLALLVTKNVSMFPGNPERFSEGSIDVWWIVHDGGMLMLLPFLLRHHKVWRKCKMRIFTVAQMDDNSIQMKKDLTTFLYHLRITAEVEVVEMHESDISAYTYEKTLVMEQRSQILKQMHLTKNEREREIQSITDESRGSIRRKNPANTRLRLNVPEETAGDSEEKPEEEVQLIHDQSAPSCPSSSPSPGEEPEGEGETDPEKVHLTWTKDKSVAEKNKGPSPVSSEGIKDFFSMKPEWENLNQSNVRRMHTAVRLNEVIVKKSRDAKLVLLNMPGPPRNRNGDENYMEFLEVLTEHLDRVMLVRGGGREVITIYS
L major viab – Leishmania major promastigote growth inhibition; inhibition, % at 10 µM; Leishmania major promastigotes, resazurin fluorescence viability; hit rate 9% among 200,000; AID 1063; in the data active means inhibition above about 50%;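 further: promastigotes grown with compound for 44 hours at 28 °C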
m-calpain inh – inhibitors of pig calpain II; AID 1236; purified calpain II, fluorogenic peptide substrate, 30 min; hit rate 0.37% among 220,000; inhibition, % at 16 µM;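 active means inhibition above about 50%, limit read from the data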
ROMK mod – human ROMK K+ channel modulation, primary screen; hit rate 2% among 130,000; Tet-inducible ROMK, thallium flux fluorescence; actives lie on both sides; B-score at 10 µM; P48048; AID 1918;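 active means signal ratio slope over the read window, or its plate-corrected B-score, at least 3 SD from the plate mean, either direction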;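 further: B-score of the F/F0 ratio slope over 7 to 12 s after thallium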
WT yeast gro inh – growth inhibition of WT yeast, mitochondrial fusion screen | mitochondrial fusion phenotypic screen, WT strain | hit rate 2.1% among 190,000 | inhibition, % at 10 µM; in the data active means inhibition above about 58%; tested in S. cerevisiae
KCC2 sec1 – KCC2 (human) modulation, secondary assay. shares compounds with Cl transport mod. HEK293-KCC2, thallium flux, FluoZin2 fluorescence; stronger effect = higher value. normalised thallium flux (F/F0 slope) at 10 µM. hit rate 15% among 3,700. AID 1713;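 active means thallium flux slope above the same plate's solvent-only control mean plus 3 SD; inconclusive means the two replicate wells disagree; inactive means no significant difference from solvent-only control wells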
KCC2 bumet counter – thallium flux persisting under bumetanide in KCC2 cells, counter-screen secondary assay | HEK293-KCC2 + bumetanide/ouabain, thallium flux FluoZin2; stronger effect = higher value | normalized thallium flux at 10 µM | hit rate 49% among 3,700 | shares compounds with Cl transport mod | AID 1714;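 active means thallium entry rate above the same plate's blocked-transporter control wells by more than 3 SD; inconclusive means the two repeat wells disagree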;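 further: raw slope of fluorescence over initial fluorescence between 10 and 20 s after thallium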
KCC2 sec2 – KCC2 (human) modulation, second secondary assay; shares compounds with Cl transport mod; hit rate 23% among 3,700; normalized thallium flux at 10 µM; HEK293-KCC2, thallium flux FluoZin2 fluorescence; actives lie on both sides; F/F0 rise rate, 10–20 s post-thallium;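 active means thallium flux slope more than 3 SD above or below the plate's solvent-only control mean, mostly below; inconclusive means the two repeat wells disagreed; inactive means no significant shift from solvent-only controls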;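 further: raw slope with 0.1% DMSO as baseline and bumetanide as block control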
HEK counter1 – counter-screen for KCC2 modulators: effect in parental HEK293 cells; hit rate 46% among 3,700; thallium flux rate (normalised fluorescence) at 10 µM; shares compounds with Cl transport mod; thallium flux FluoZin2, ouabain; baseline-ratio fluorescence slope, 10–20 s after thallium;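 active means thallium flux rate significantly above the same plate's solvent-only control wells, beyond their mean plus 3 SD; inconclusive means the two replicate wells gave conflicting results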
KCC2 ouabain – KCC2 (human) modulation, ouabain retest; shares compounds with Cl transport mod; HEK293-KCC2, thallium flux FluoZin2 fluorescence; bidirectional: low = inhibitor, high = activator; raw Tl+ flux slope (below DMSO = inhibition, above = activation) at 10 µM; hit rate 48% among 3,700; AID 1717;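 active means thallium flux slope beyond 3 SD from same-plate DMSO control mean in most replicates, usually higher, sometimes lower; inconclusive means repeat tests gave conflicting results; inactive means no significant difference from controls in most replicates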;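 further: slope of initial-normalized fluorescence between seconds 10 and 20 after thallium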
HEK293 Tl flux2 – acts in parental HEK cells, second KCC2 counter-screen; shares compounds with Cl transport mod; AID 1718; HEK293 parental, thallium flux FluoZin-2 fluorescence slope; thallium flux slope at 10 µM; hit rate 33% among 3,700;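 active means thallium flux slope above the same plate's solvent-control mean plus 3 SD in both duplicate wells; inconclusive means duplicate wells that disagreed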;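 further: run without ouabain in cells lacking the KCC2 cotransporter; slope of fluorescence scaled to its starting value between 10 and 20 s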
An asterisk follows results filed as active; i = inactive; ? = inconclusive; nt = no result given. Shown are actives, neighbours in structure and some others; about 12% of the full set was active somewhere.

SMILES	Cl transport mod	L major viab	m-calpain inh	ROMK mod	WT yeast gro inh	KCC2 sec1	KCC2 bumet counter	KCC2 sec2	HEK counter1	KCC2 ouabain	HEK293 Tl flux2
CS(=O)(=O)Nc1nnc(SCC(=O)N(c2ccccc2)c2ccccc2)s1	0.85	-4	7	nt	-8	nt	nt	nt	nt	nt	nt
Cc1nnc(NC(=O)c2ccc3ccccc3c2)o1	nt	12	-8	0.9	33	0.012*	0.016*	0.03	0.011*	0.026*	0.01
Cc1ccccc1Nc1nc(=O)c2cc([N+](=O)[O-])ccc2s1	4.2*	14	6	nt	-5	0.0057	0.02*	0.036	0.016*	0.031*	0.016*
CCCn1c(N)c(C(=O)CSc2nnc(Cc3ccccc3)o2)c(=O)n(C)c1=O	-8.8*	18	0	nt	-1	0.0068	0.0049	0.02*	0.0086	0.015*	0.012
O=C(OC1CCc2ccccc2C1=O)c1ccccc1O (centres undefined)	-3.8*	8	8	nt	16	0.0087	?	0.027*	0.0075	0.013*	0.011
Cc1ccc2c(C)nc(Nc3nc(CSc4nnc(C)s4)cc(=O)[nH]3)nc2c1	-0.024	5	-14	nt	-1	0.01	0.0063	0.033	0.008	0.02	?
CCOc1ncccc1C(=O)OCC(=O)c1ccc[nH]1	-4.1*	5	-36	0.26	-5	0.01	0.0069	0.033	0.0043	0.021	0.012
Cc1nn(C)c(C)c1/C=C1/SC(=S)NC1=O	-4*	0	16	-0.55	-12	0.01	0.0056	0.026*	0.0079	0.014*	0.011
COc1ccc(S(=O)(=O)N(C)c2ccc(C(=O)NC3CCCC3)cc2)cc1	-1.3	4	-3	-0.71	-1	nt	nt	nt	nt	nt	nt
O=C(NC1CCCCCC1)C1CCN(c2nc3ccccc3o2)CC1	nt	10	16	-2.2	27	0.0094	0.0057	?	0.0042	0.018*	0.011
CCNc1nc(SC(C)C(=O)OC)nc(N2CCOCC2)n1 (centres undefined)	0.069	-6	15	0.065	2	nt	nt	nt	nt	nt	nt
COc1ccc(-c2[nH]n(-c3ccc([N+](=O)[O-])cc3)c(=O)c2C=NCc2ccc(F)cc2)cc1	0.65	-1	3	1.3	-4	nt	nt	nt	nt	nt	nt
Cc1ccc(S(=O)(=O)NN2C(=O)/C(=C/c3cccs3)SC2=S)cc1	27*	nt	31	0.45	nt	0.0062	0.053*	0.05*	0.045*	0.051*	0.043*
CSc1ccc(NC(=O)NCCN2CCc3ccccc3C2)cc1	-3.9*	31	5	nt	1	0.014	0.0051	0.025*	0.0072	0.015	0.0099
CC(C)CNC(=O)C1CC(=O)OC12CCCCC2 (centres undefined)	nt	-4	-18	nt	8	nt	nt	nt	nt	nt	nt
C=CCn1c(Cc2cccs2)nnc1SC/C=C/c1ccccc1	-4*	26	18	-1.4	5	0.0051	?	?	0.0053*	0.014*	0.0085*
Cc1cccc(CN2C[C@]34CC[C@@H](C[C@@H]3S2(=O)=O)O4)c1	1.5	nt	-5	nt	nt	nt	nt	nt	nt	nt	nt
CCCCn1c(=N)n(CC(O)c2ccccc2)c2ccccc21 (centres undefined)	-1.3	nt	19	-0.98	nt	nt	nt	nt	nt	nt	nt
Cc1cccc(NC(=S)NNc2ncc(C(F)(F)F)cc2Cl)c1	16*	-8	-9	0.64	4	0.011	0.12*	0.032	0.027*	0.055*	0.014*
Cc1c(N2C(=O)/C(=C/c3ccccc3)SC2=S)c(=O)n(-c2ccccc2)n1C	-7.6*	1	4	nt	-24	0.0069	?	0.027*	0.008	0.014*	?
Cc1ccc(C(=O)Nc2nc3ccccc3c(=O)s2)cc1	41*	-8	-6	1.1	2	0.027*	0.14*	0.054*	0.079*	0.11*	0.029*
Cn1cnc2cc(OC(=O)c3ccccc3)ccc21	nt	-2	-15	0.074	-2	0.01	0.0066	0.028	0.0073	0.05	?
COc1cc(OC)c(NC(=O)C(=O)CC(=O)c2ccc(C)cc2C)cc1Cl	16*	100*	-45	-0.47	-3	0.01	0.046*	0.031	0.019*	0.027	0.012*
CC(=O)CSc1ncnc2sc3c(c12)CCC3	7.1*	2	-7	-1.3	3	0.019	0.024*	0.033	0.014*	0.022*	0.017*
Fc1ccccc1-n1cc(-c2ccccc2)[nH]c1=S	70*	-2	-14	0.9	-8	0.019*	0.12*	?	0.046*	0.08*	0.02*
SMILES	Cl transport mod	L major viab	m-calpain inh	ROMK mod	WT yeast gro inh	KCC2 sec1	KCC2 bumet counter	KCC2 sec2	HEK counter1	KCC2 ouabain	HEK293 Tl flux2
O=C(NC(=S)Nc1cc(Cl)ccc1O)c1cccc(Br)c1	6.5*	nt	14	nt	nt	0.0078	0.031*	0.036	0.014*	0.027*	0.018*
Cc1ccc(-c2ccnc(=S)[nH]2)cc1	nt	-2	5	0.29	4	0.023*	0.032*	0.041*	0.033*	0.034*	0.035*
COc1ccccc1/C=C/C(=O)c1ccccc1	-1	nt	9	nt	nt	nt	nt	nt	nt	nt	nt
CCn1ccnc1CN1CCC(CO)(CCOc2ccccc2)CC1	-0.13	1	-7	nt	-7	nt	nt	nt	nt	nt	nt
Cc1ccccc1OCC(O)CN1CCCCC1 (centres undefined)	-1.2	13	-19	0.13	-12	nt	nt	nt	nt	nt	nt
COc1ccccc1C(O)P(=O)(OC1CCCCC1)OC1CCCCC1 (centres undefined)	-0.052	nt	-156	nt	nt	nt	nt	nt	nt	nt	nt
O=C(CSc1nc(-c2ccccc2)nc2ccccc12)Nc1cccc(C(=O)O)c1	7.4*	-7	-71	2.2	-16	0.0063	0.014*	0.034	0.015*	0.025*	0.017*
CC1Cc2ccccc2N1Cc1nc2scc(-c3cccs3)c2c(=O)[nH]1 (centres undefined)	3.9*	1	-56	nt	3	0.0079	0.0094*	0.029	0.0072	0.021	0.0093
CCN(CC)CCNC(=O)c1cc2c(=O)n(C)c3ccccc3c2n1C	nt	13	-156	nt	2	nt	nt	nt	nt	nt	nt
O=C(N/N=C/c1cc([N+](=O)[O-])cc(Br)c1O)C12CC3CCC(CC(C3)C1)C2	8.3*	nt	18	nt	nt	0.0087	0.017*	0.033	0.012*	?	?
Cc1ccc(S(=O)(=O)NCC(=O)OCN2C(=O)c3ccccc3C2=O)cc1	-0.79	0	-7	0.31	4	0.0093	0.006	0.032	0.0072	0.019	0.011
